Assay outcomes as filed in PubChem.
HepG2 tox-1 – HepG2 cytotoxicity, counter-screen for TGF-b inhibitors; HepG2 CAGA-GFP viability, ATP luminescence, 18 h; Potency, µM (top dose mostly 46.1 µM), actives largely listed as cytotoxic; actives 0.76% (n = 410,000); AID 588856
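HepG2 CAGA-GFP cells (1000/well, DMEM with 1% FBS) received compound, then TGF-beta at 500 pg/mL final, and were incubated 18 hours at 37 degrees C. Viability was read by CellTiter-Glo luminescence. Media-only wells were set as complete cell-killing and DMSO as no toxicity.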
KB-3-1 tox – kills parental KB-3-1 adenocarcinoma cells | Potency, µM (titrated, usually from 46.1 µM), hits mostly cytotoxic | AID 1347075 | KB-3-1 viability, CellTiter-Glo ATP luminescence, 72 h | actives 1.4% (n = 400,000); note: nearly all actives have a fitted effect of over 60% in size
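Cytotoxicity in the drug-sensitive parental line KB-3-1 was scored as loss of CellTiter-Glo luminescence following 72 h incubation with compound. Values come from curve fitting of normalized concentration-response data.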
ATXN2 expr inh – inhibitors of ATXN2 expression; actives 0.72% (n = 360,000); AID 1745845; HEK-293 ATXN2-luciferase reporter, luminescence, 24 h; Potency, µM (titrated, usually from 57 µM), hits mostly inhibitors; note: nearly all actives have a fitted effect of over 55% in size
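qHTS (up to 57 uM final) was run with 24 h compound exposure of reporter cells at 37 °C. Each well was multiplexed: SteadyGlo luminescence measured ATXN2-luciferase expression after a fluorogenic Gly-Phe-AFC viability readout (25 uM final).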
TGFb inhibitor – inhibitors of TGF-b signaling | HepG2 CAGA-GFP TGF-b/SMAD3 reporter, GFP fluorescence, 18 h; TGF-beta stimulated, 500 pg/mL final | Potency, µM (titrated, usually from 46.1 µM), usual class: inhibitors | actives 1.2% (n = 410,000) | AID 588855; note: nearly all actives have a fitted effect of over 65% in size
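Using HEPG2 CAGA-GFP reporter cells at 1000 cells/well, we pinned test compounds, stimulated with recombinant TGF-beta (500 pg/mL final) and measured total well GFP after 18 h.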
S2 tox – cell viability loss in ATXN counter-screen; S2 cells (HEK-293 line with an ATXN2-luciferase reporter) viability, CellTiter-Fluor protease fluorescence, 24 h; Potency, µM (titrated, usually from 56.7 µM), actives largely listed as cytotoxic; actives 0.49% (n = 400,000); AID 651635; note: nearly all actives have a fitted effect of over 40% in size
KB-V1 cytotox – KB-V1 MDR subline cytotoxicity; Potency, µM (doses to about 46.1 µM), most hits filed as cytotoxic; KB-V1 MDR cells viability, CellTiter-Glo, 72 h; AID 1347076; actives 3.4% (n = 400,000); note: nearly all actives have a fitted effect of over 60% in size
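qHTS viability screen in drug-selected KB-V1 MDR cells: 72 h compound treatment at 37 degrees C, ATP luminescence end point.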
TGFb confirm – TGF-b pathway inhibition, cherry-pick retest; shares compounds with TGFb inhibitor; HepG2 CAGA-GFP TGF-b reporter, GFP fluorescence, 18 h; cells stimulated with TGF-beta, 500 pg/mL; Potency, µM (series often up to 46.1 µM), hits mostly inhibitors; actives 63% (n = 1,600); AID 720534; note: nearly all actives have a fitted effect of over 65% in size
HepG2 tox-2 – counter-screen for TGF-b inhibitors: cytotoxicity in HepG2 cells; shares compounds with TGFb inhibitor; HepG2 CAGA-GFP viability, ATP luminescence, 18 h; cells stimulated with TGF-beta, 500 pg/mL; actives 27% (n = 1,600); Potency, µM (series often up to 46.1 µM), usual class: inhibitors; note: nearly all actives have a fitted effect of over 70% in size
TGFb CCL64 inh – blocks TGF-b signaling in CCL64 reporter cells; shares compounds with TGFb inhibitor; CCL64 CAGA-GFP reporter, TGF-b stimulated, GFP fluorescence, 18 h; Potency, µM (doses to about 46.1 µM), actives largely listed as inhibitors; actives 41% (n = 1,600); AID 720536; note: nearly all actives have a fitted effect of over 65% in size
TGFb COP inh – TGF-b inhibition validated with COP promoter; shares compounds with TGFb inhibitor; HepG2 COP-GFP TGF-b reporter, GFP fluorescence, 18 h; cells stimulated by added recombinant TGF-beta; Potency, µM (series often up to 46.1 µM), most hits filed as inhibitors; actives 3% (n = 1,600); AID 720537; note: nearly all actives have a fitted effect of over 70% in size
Each line names hits and unclear results; the compound was inactive in the other large screens (follow-up assays come after a bar, where shown). An excerpt weighted towards active compounds, which were near 5.9% of everything screened. Calls come from the whole dose curve; as a rule, active = well fitted curve in the direction sought with a large enough effect; inconclusive = small, poorly fitted or top-dose-only effect, or another doubt; inactive = no such curve, though single readings can be large; an effect the other way counts as inactive or inconclusive.

CCC(=O)NC(Nc1sc2c(c1C(=O)OC)CCC2)C(Cl)(Cl)Cl (stereo not drawn)	KB-3-1 tox inconclusive, TGFb inhibitor 11.2µM, KB-V1 cytotox 23.1µM | TGFb confirm 20.6µM | HepG2 tox-2 inactive | TGFb CCL64 inh inconclusive | TGFb COP inh inactive
O=C(NC(=S)Nc1ccc([N+](=O)[O-])cc1O)C1CCCCC1	TGFb inhibitor 11µM | TGFb confirm 16µM | HepG2 tox-2 inconclusive | TGFb CCL64 inh inactive | TGFb COP inh inactive
Cc1ccc2c(c1)S/C(=C/c1ccc[n+](C)c1)N2CCO	KB-3-1 tox inconclusive, S2 tox inconclusive, KB-V1 cytotox inconclusive
CCOc1ccccc1-n1nnc(-c2nc(-c3ccccc3)no2)c1N	none (no result: KB-3-1 tox, ATXN2 expr inh, S2 tox, KB-V1 cytotox)
CCOc1ccc(NC(=O)Nc2cc(C(C)C)c(O)cc2C)cc1	none
O=C(C=Cc1ccco1)c1ccco1	KB-V1 cytotox inconclusive
CCc1ccc(C2NC(=S)NC3=C2C(=O)N(c2ccccc2OC)C(c2ccc(CC)cc2)N3)cc1 (stereo not drawn)	ATXN2 expr inh inconclusive, TGFb inhibitor inconclusive, S2 tox inconclusive, KB-V1 cytotox inconclusive
Cc1ccc(-c2nnc(N3CCC(C(N)=O)CC3)s2)cc1	KB-3-1 tox inconclusive (no result: HepG2 tox-1, ATXN2 expr inh, TGFb inhibitor, S2 tox)
O=C1N[C@@H](Cc2ccccc2)COC(=O)[C@@H](Cc2ccc(F)cc2)CC/C=C/C[C@@H]1CC(=O)N(CCO)Cc1ccccc1	KB-3-1 tox inconclusive, ATXN2 expr inh inconclusive, TGFb inhibitor 22.4µM, S2 tox inconclusive, KB-V1 cytotox inconclusive | TGFb confirm 16.4µM | HepG2 tox-2 inactive | TGFb CCL64 inh 23.1µM | TGFb COP inh inactive
Oc1cc(-c2nc(-c3ccccc3)[nH]c2-c2ccncc2)ccc1Cl	none (no result: HepG2 tox-1, KB-3-1 tox, TGFb inhibitor, S2 tox, KB-V1 cytotox)
COC(=O)c1c(NC(NC(=O)C(C)(C)C)C(Cl)(Cl)Cl)sc2c1CCC2 (stereo not drawn)	TGFb inhibitor 12.6µM | TGFb confirm 9.2µM | HepG2 tox-2 inconclusive | TGFb CCL64 inh inconclusive | TGFb COP inh inactive
O=C1N[C@@H](c2ccccc2)COC(=O)[C@@H](Cc2ccc(F)cc2)C/C=C\C[C@@H]1CC(=O)N(CCO)Cc1ccccc1	KB-3-1 tox inconclusive, TGFb inhibitor 12.6µM, S2 tox inconclusive | TGFb confirm 16.4µM | HepG2 tox-2 inconclusive | TGFb CCL64 inh inconclusive | TGFb COP inh inactive
COc1ccc(S(=O)(=O)N2CCCCCC2)cc1C(=O)N(C)Cc1ccc(Cl)cc1Cl	KB-3-1 tox inconclusive, ATXN2 expr inh inconclusive, TGFb inhibitor 15.8µM, S2 tox inconclusive | TGFb confirm 18.4µM | HepG2 tox-2 inactive | TGFb CCL64 inh inconclusive | TGFb COP inh inactive
CCCCC/C=N/NC(=O)c1[nH]c2ccc([N+](=O)[O-])cc2c1C	none
COc1ccc2oc(=Nc3cc(F)ccc3F)c(C(N)=O)cc2c1	KB-3-1 tox 7.3µM, TGFb inhibitor 8.9µM, KB-V1 cytotox inconclusive | TGFb confirm inconclusive | HepG2 tox-2 inactive | TGFb CCL64 inh inactive | TGFb COP inh inactive
CC(=O)OC(C)(C)/C=C/C(=O)[C@](C)(O)C1[C@H](O)C[C@@]2(C)C3CC=C4C(C=C(O[C@@H]5O[C@H](CO)[C@@H](O)[C@H](O)[C@H]5O)C(=O)C4(C)C)[C@]3(C)C(=O)C[C@]12C (stereo partly drawn)	KB-3-1 tox inconclusive, TGFb inhibitor 5.01µM, S2 tox inconclusive, KB-V1 cytotox inconclusive | TGFb confirm 5.17µM | HepG2 tox-2 inconclusive | TGFb CCL64 inh 3.26µM | TGFb COP inh inactive
O=C(CSc1nccn1Cc1ccccc1)NCc1ccco1	none (no result: KB-3-1 tox, ATXN2 expr inh, S2 tox, KB-V1 cytotox)
Cc1cc(C)c2cc(C(=O)N3CCC(C(=O)c4ccc(F)cc4)CC3)[nH]c2c1	TGFb inhibitor 11.2µM | TGFb confirm 9.2µM | HepG2 tox-2 inactive | TGFb CCL64 inh inconclusive | TGFb COP inh inactive
CC1CC=CC2C1C(=O)N(Cc1ccccc1)C2c1ccc(Br)cc1F (stereo not drawn)	none (no result: KB-3-1 tox, ATXN2 expr inh, S2 tox, KB-V1 cytotox)
CC(C)NS(=O)(=O)c1cc(C(F)(F)F)ccc1/C=C/C(=O)O	none (no result: ATXN2 expr inh, S2 tox)
CC(=O)Nc1ncnc2c1c(-c1ccc(Cl)cc1)nn2C(C)(C)C	ATXN2 expr inh inconclusive, TGFb inhibitor 3.5µM, S2 tox inconclusive | TGFb confirm 2.6µM | HepG2 tox-2 inconclusive | TGFb CCL64 inh inconclusive | TGFb COP inh inconclusive
COc1cc2nc(N3CCNCC3)nc(N)c2cc1OC	KB-3-1 tox inconclusive, TGFb inhibitor inconclusive (no result: ATXN2 expr inh, S2 tox)
CSc1ccccc1NC(=O)C(C)N(C)CC(=O)N1CCN(Cc2ccccc2)CC1 (stereo not drawn)	TGFb inhibitor inconclusive | TGFb confirm inconclusive | HepG2 tox-2 inactive | TGFb CCL64 inh inactive | TGFb COP inh inactive
COC(=O)c1cccc(Nc2c(-c3ccc(O)c(OC)c3)nc3nc[nH]n23)c1	none
NC(=S)NN=Cc1c[nH]c2nccnc12	TGFb inhibitor 12.6µM, S2 tox inconclusive (no result: ATXN2 expr inh) | TGFb confirm inconclusive | HepG2 tox-2 inconclusive | TGFb CCL64 inh inactive | TGFb COP inh inactive
C/C(=N\NC(=O)COc1ccccc1-c1ccccc1)c1ccccn1	KB-3-1 tox inconclusive, ATXN2 expr inh inconclusive, TGFb inhibitor 11µM, KB-V1 cytotox 4.1µM (no result: S2 tox) | TGFb confirm 9.2µM | HepG2 tox-2 inconclusive | TGFb CCL64 inh inconclusive | TGFb COP inh inactive
COc1ccc(C)cc1NS(=O)(=O)c1ccc2c(c1)[C@H]1C=CC[C@H]1[C@@H](c1cccc(Cl)c1)N2	TGFb inhibitor inconclusive
Cc1ccc2c(c1)C(c1ccc(F)cc1)N(C(=O)c1ccc(OC(C)C)cc1)CC(=O)N2 (stereo not drawn)	ATXN2 expr inh inconclusive, S2 tox inconclusive
COc1cc(CCC(=O)NCc2ccc3c(c2)CCN3C(=O)c2ccccc2)cc(OC)c1OC	TGFb inhibitor inconclusive (no result: ATXN2 expr inh, S2 tox)
COc1ccc(CNC(=O)c2ccc3nc(CCc4ccccc4)oc3c2)cc1	TGFb inhibitor inconclusive
